Out of some 1,200 compounds screened, about 810 (68%) were called active. The rule behind the calls is not given here. So high a share suggests a set chosen from earlier hits. Not all results are given here. Potency and affinity values are given separately.
Experiment: TRPM1 promoter luciferase signal decrease, dose response, MITF inhibitor project, cell-based, SK-MEL-5, cherry-picked, set 3 (AID 493073)
Details: SK-MEL-5 TRPM1 promoter luciferase, 24 h; series mostly up to 35 µM; activity change, negative = inhibition: at the top concentration

Activity change, negative = inhibition, inactive:
O=C(/C=C/c1ccc2c(c1)OCCO2)c1ccccc1 -51.6%, O=C(Nc1ccccc1F)c1ccc2c(c1)OCO2 -47.3%, CC(=O)N(c1nnc(-c2cccc(C)c2)s1)C1CCCC1 101%, C/C(=N\Nc1nccnc1Cl)c1ccc(O)c(C)c1 91.9%, CCCOc1ccc(-c2c(=O)n(O)c3ccccc3[n+]2[O-])cc1 37.1%, CN1CCN(CCCOc2ccc(-c3ccccc3)cc2)CC1 13.4%, COc1ccc(C(=O)CN2Cc3ccccc3C2=N)cc1 76.8%, O=C(c1ccc(F)cc1)N1CCC(c2ccccc2)C1 (centres undefined) 104%, COc1ccc2oc(=O)c(C(=O)Nc3ccccc3C)cc2c1 -2.57%, COc1ccc(NC(=O)c2cc3ccccc3oc2=O)c(OC)c1 52.2%, COc1ccc(N/C=C\C(=O)c2ccc3ccccc3c2)cc1 88.6%, COc1ccc(COC(=O)c2n[nH]c3ccccc23)cc1F 47.7%, Cc1ccc(C(CNS(=O)(=O)c2ccc(Br)cc2)N2CCN(C)CC2)cc1 (centres undefined) -81.2%, COc1ccc(/C=C/c2cc(C(F)(F)F)on2)cc1 107%, Cc1cccc(OCc2nc3ccccc3n2C)c1 -19.5%, O=C(/C=C/c1ccc2c(c1)OCO2)N1CCCCC1 62.1%, O=C(Nc1ccccc1)C1Cc2ccccc2CN1C(=O)c1ccco1 (centres undefined) 73.5%, CC(=O)Oc1ccc(C)cc1-n1nc2ccccc2n1 65.9%, CC(C)C(=O)Nc1ccc2nn(-c3ccc(F)cc3)nc2c1 7.63%, CCOCCCNC(=O)/C(C#N)=C/c1ccc([N+](=O)[O-])o1 -96.3%, Cc1nc(NCCOc2ccccc2)sc1C(=O)Nc1ccccc1 46.1%, O=C(Cc1ccccc1)Nc1ccc(NC(=O)c2ccco2)nc1 -37.9%, COc1ccc2oc(=N)c(C(=O)Nc3ccccc3Cl)cc2c1 21.5%, CCOC(=O)c1sc(NC(=O)Nc2ccc(Cl)cc2)nc1C 96.9%, CCOC(=O)c1ccc2nc(C)c(CCC(C)=O)c(Cl)c2c1 105%, Cn1c(/C(C#N)=C/c2ccc(-c3ccc(S(N)(=O)=O)cc3)o2)nc2ccccc21 -79.9%, COc1ccc(/C=N/Nc2ccccn2)cc1OC 97.2%, S=c1[nH]nc(-c2ccco2)n1/N=C/C(Cl)=C/c1ccccc1 77.9%, Nc1ccccc1SC1CC(=O)N(c2ccc3c(c2)OCCO3)C1=O (centres undefined) 82.2%, COc1ccccc1N1CCN(/N=C/c2cccc(Cl)c2)CC1 132%, Cc1csc(NC(=O)Cc2c(F)cccc2Cl)n1 78.6%, Clc1ccc(-c2noc(CN3CCOCC3)n2)cc1 81.6%, Cc1ccc(NC(=O)c2cnc3ccccc3n2)cc1C 44.3%, O=C(CC(=O)c1ccccc1)Nc1ccccc1 12.2%, COc1ccc(-c2noc(-c3cccs3)n2)cc1OC 95.4%, CCc1nc2oc3ccc(C)cc3c(=O)c2cc1C(=O)OC 89.6%, CCOc1ccc2nc(NC(=O)Cc3cccs3)sc2c1 92.9%, Cc1[nH]nc(Nc2ccc(Br)cc2)c1[N+](=O)[O-] 91.7%, CS/C(N)=N/N=C/c1ccc2c(c1)OCO2 103%, COc1cccc(/C=N/Nc2nc3ccccc3[nH]2)c1OC 125%, COc1ccccc1N1CCN(/N=C\c2ccccc2)CC1 104%, CC(C)c1ccc(C(=O)Nc2cccnc2)cc1 12.8%, COC(=O)c1ccc(/C=N/Nc2nc(C)c(C)s2)cc1 36%, O=C(CSc1nc2ccccc2[nH]1)c1ccc2c(c1)OCO2 102%, O=C(Nc1ccc(Br)cc1)c1ccc2c(c1)OCO2 39.3%, CCOc1ccc2cc(C#N)c(SCC(=O)OC)nc2c1 112%, CC(=O)Nc1ccc(-c2nc3ccccc3o2)cc1 57.7%, Cc1occc1C(=O)N/N=C/c1ccc(OCc2ccccc2)cc1 87.6%, CCc1nc2oc3ccccc3c(=O)c2cc1C(=O)OC 12.5%, COc1ccc(-c2csc(Nc3ccccn3)n2)cc1OC -24.3%, Cc1nc(-c2ccccn2)sc1C(=O)Nc1ccc(F)cc1F 45.1%, COCn1c(COc2ccccc2)nc2ccccc21 71.5%, Cc1ccc(-n2cc(CNCCCn3cccn3)c(-c3cccc(C)c3)n2)cc1 -100%, Cc1oc(=O)c(NC(=O)c2ccccc2)cc1C(=O)c1ccccc1 90.5%, CN(C)c1ccc(NC(=O)Nc2ccc3c(c2)nnn3C)cc1 90.3%, CN(C)c1ccc(/C=N/N2CCN(c3ccccn3)CC2)cc1 80.7%, CN(C)c1ccc(CNc2ccccn2)cc1 108%, CC(C)OC(=O)CSc1nc2cc3c(cc2cc1C#N)OCO3 69%, O=C(Nc1ccc(N2CCOCC2)c(Cl)c1)c1cccc(F)c1 102%, Cc1ccc(N2C(=O)c3ccc(N)cc3C2=O)cc1C 101%, Oc1ccc(-c2nnc(SCC3CCCCC3)o2)cc1 108%, CCCC1=Nc2cc(C(=O)NCCN3CCCC3)ccc2Sc2ccccc21 -84%, COc1ccc(C[C@H]2CN3C(=NC[C@@H]3C(C)C)N2CCNC(=O)c2ccc(C)c(Br)c2)cc1 -111%, COc1ccc(/C=C2\Sc3ccc(C(=O)NCCN4CCCCCC4)cc3N(C)C2=O)cc1 -76.3%, CCN1CCN(CCCNC(=O)c2ccc3c(Cl)c4c(nc3c2)CCCC4)CC1 -101%, Cc1ccc(-c2noc(-c3ccno3)n2)cc1 83.1%, Cc1ccc2[nH]c(=O)c(CN(CCCN(C)C)C(=O)Nc3cccc(Cl)c3)cc2c1 -105%, O=C(NCc1ccc2c(c1)OCO2)c1cc(=O)[nH]c2ccccc12 0.381%, Nc1c(N(CCC2=CCCCC2)C(=O)COc2ccc(F)cc2)c(=O)[nH]c(=O)n1Cc1ccccc1 -94.3%, O=C(NCc1csc(-c2cccs2)n1)C1CCC1 76.4%, O=C(Nc1ccc(Cl)cc1)OCc1ccccn1 105%, CCOc1ccc(NC(=O)c2ccc3snnc3c2)cc1 -60.8%, O=C(Nc1ccc2c(c1)OCCO2)c1cccc(Cl)c1Cl 22.9%, O=C(Nc1ccc2c(c1)OCCO2)c1ccoc1 39.9%, O=C1CN(c2ccccc2)C(=S)N1C(=O)c1ccccc1 75%, COc1ccc(NC(=O)c2cc(F)cc(F)c2)cc1Cl -77.3%, O=[N+]([O-])c1ccc(N/N=C/C=C/c2ccco2)cc1 51%, CCN(CC)CC(=O)Nc1scc2c1c(=O)oc1ccccc12 129%, Fc1ccc(-c2nnc(-c3ccc(F)cc3)o2)cc1 47.1%, CCc1ccc(Nc2nc(C)cc(C)n2)cc1 83.9%, CCOC(=O)c1ccc(NC(=O)Cc2cccs2)cc1 77.7%, O=C(N/N=C/C(Cl)=C\c1ccccc1)c1cccs1 64.5%, C/C(=C\c1ccccc1)C(=O)Nc1ccc(Cl)cn1 47.7%, Brc1cccc(/C=N/Nc2nn[nH]n2)c1 -36.9%, Cc1ccc2cc(NC(=O)Cc3ccccc3)ccc2n1 76.3%, CN(c1cccc(NC(=O)COc2ccc(Cl)cc2Cl)c1)S(C)(=O)=O 40.2%, O=C(N/N=C/c1ccccc1)c1ccco1 51.9%, O=C(Nc1ccccc1)O/N=C/c1ccc(F)cc1 42.1%, O=C(C[n+]1cc(-c2ccc(F)cc2)n2c1CCC2)c1cccs1 47.1%, COc1cc(-c2nnc(-c3ccco3)o2)ccc1OCc1ccccc1 46.7%, COc1ccc(C(=O)Nc2ccc3ccccc3c2)cc1OC 80.8%, CCOC(=O)C1(Cc2ccccc2)CCCN(CCCn2cccn2)C1 (centres undefined) -1.67%, CCOc1ccc(-c2nnc(-c3cccs3)o2)cc1OCC 136%, O=C(COc1ccc2c(c1)CCC2)N1CCc2ccccc21 100%, Oc1cc(NCc2cccnc2)ccc1-c1nc2ccccc2o1 15.3%, Cc1ccc2nc(-c3cccnc3)oc2c1 15.7%, O=C(Nc1ccccc1Cl)c1cc(=O)c2ccccc2o1 -80.1%, CC(C)c1ccc(CNc2ncccn2)cc1 103%, COCc1nc(-c2ccc(-c3ccccc3)nc2OC)no1 6%, COc1cc(CN2CCC(Cc3ccccc3)CC2)cc(OC)c1OC 102%, COc1ccc(S(=O)NC2CCCCC2)c(OC)c1C (centres undefined) 21.7%, O=C(CCCCC(=O)NN=Cc1ccccc1O)NN=Cc1ccccc1O 23.5%, CC(C)C(NC(=O)OCc1ccccc1)C(=O)OCC(=O)N1CCCCC1 (centres undefined) 5.47%, Cc1ccc2c(COC(=O)c3n[nH]c4ccccc34)cc(=O)oc2c1 114%, N#Cc1ccc(-c2cccnc2)nc1SCC(=O)c1ccccc1 33.3%, CS(=O)(=O)c1ncc(Cl)c(C(=O)Nc2ccc3ccccc3c2)n1 -108%, O=C(CCCCl)NC(=S)Nc1ccc(N2CCOCC2)cc1 13.8%, CCNc1nc(N)c(C(=O)c2ccc(Cl)s2)s1 45.7%, COc1ccc(-c2nc(-c3ccncc3)no2)cc1OC 111%, c1ccc(OCc2nn3c(-c4ccccn4)nnc3s2)cc1 51%, COc1cccc(/C=N/NC(=O)CN2CC(c3ccccc3)CC2=O)c1OC (centres undefined) -2.27%, Cc1cc(/C=C(\C#N)C(=O)O)c(C)n1CC(C)C 8.27%, CSCCNC(=O)c1ccc2nc(Cc3ccccc3F)oc2c1 85.4%, Cc1nc2ccc(NC(=O)c3ccco3)cc2nc1C 7.37%, O=C(Nc1ccc2nc(-c3ccccc3)[nH]c2c1)c1ccco1 128%, Cc1nc(NC(=O)C2CC2)sc1C(=O)Nc1ccccc1Cl 64.3%, O=C(CSCc1c(F)cccc1F)Nc1ccccc1 134%, CN(C)c1ccc(/C=N\NC(=O)c2cccc3cc[nH]c23)cc1 27.5%, O=C(CCC1CCCN(C(=O)c2cc3ccccc3o2)C1)NCc1ccc(F)c(F)c1 (centres undefined) 3.79%, CN(C)CCCNc1nc2sc3c(c2c(=O)n1CCc1ccccc1)CCCCC3 -102%, CCOC(=O)C1CCCN(C(=O)C2CCN(S(=O)(=O)CC)CC2)C1 (centres undefined) 93%, N/C(=N\OC(=O)c1ccc(Cl)cc1Cl)c1ccncc1 21.6%, CC(C)S(=O)(=O)c1csc(C(=O)Nc2ccc(F)cc2)c1N 52%, C/C(=N\Nc1cc(N2CCOCC2)ncn1)c1ccccc1 65.8%

— PubChem BioAssay AID493073 (Broad Institute, 2011)
